TROY signal inh: inhibitors of TROY-dependent NF-kB signaling; Q293 LMP1-TROYcd NF-kB luciferase reporter, 4 h; inhibition, % at 10 µM; 0.98% of 360,000 active;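 active means compounds whose plate-normalised and pattern-corrected inhibition of the luciferase reporter signal at the single screening dose is 50% or more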
TWEAK Fn14 block: inhibitors of TWEAK-Fn14 interaction signaling; TWEAK-stimulated Fn14 reporter cells, luciferase luminescence, 8 h; inhibition, % at 10 µM; 2% of 360,000 active; AID 1159606; in the data active means inhibition above about 50%
LMP1 NFkB inh: reduces LMP1-driven NF-kappaB luciferase signal; LMP1-induced NF-kappaB luciferase reporter cells, luminescence; inhibition, % at 12.5 µM; 0.69% of 350,000 active; AID 504558; in the data active means inhibition above about 41%
HSF-1 act: increases HSF-1 driven luciferase reporter signal; AID 504408; activation, % at 9 µM; NIH3T3-HGL HSF-1 luciferase reporter, MG132, 8 h; 100% = twice DMSO control signal; 1.7% of 300,000 active;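 active means mean replicate activation of at least 50% with a set share of replicates each reaching 50%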
HSF1 inhib: HSF1 inhibition. NIH3T3-HGL HSE-luciferase, MG132-induced, luminescence 8 h; hits give low values. activity change, negative = inhibition, % at 7.5 µM (by protocol). 0.77% of 300,000 active;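 active means more than half of replicate wells show activity change below -50%, luminescence cut by over half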;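 further: luciferase reports HSF-1 transcriptional activity via heat shock element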
HSP90 inh: HSP90 refolding inhibition in rabbit reticulocyte lysate; inhibition, % at 5.6 µM; 0.91% of 290,000 active; AID 1789; luciferase refolding luminescence, 3 h;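 active means inhibition above the screen-wide mean plus 3 SD, computed separately per campaign, cut at about 16% in these data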;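 further: inhibitors lower the luminescence because luciferase stays unfolded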
Large screens that a line does not name were inactive. Sampled rows, rich in hits. Any-hit rate of the full collection: about 4.7%.

O=C1/C(=C/c2cccnc2)CCc2c1[nH]c1ccccc21	TWEAK Fn14 block 62
COc1ccccc1/C=N/NC(=O)CSc1cc(C)nc2ccccc12	none
CSc1ccc(Cn2c(C)c(C(=O)NCc3ccc(F)cc3)sc2=O)cc1	none (no result: LMP1 NFkB inh, HSF-1 act, HSF1 inhib, HSP90 inh)
Cc1nc(-c2ccc(NC(=O)c3ccc(Br)o3)cc2)cs1	HSF-1 act 53
COC(=O)C1=NN(C(=O)c2ccc(C)cc2)C(O)(c2ccc(Cl)cc2)C1 (stereo not given)	HSF-1 act 147 (no result: TROY signal inh, TWEAK Fn14 block, LMP1 NFkB inh)
Cc1ccc(Cc2c(-c3ccccc3)nc3c(Cl)cc(C(F)(F)F)cn23)cc1	none (no result: LMP1 NFkB inh, HSF-1 act, HSF1 inhib, HSP90 inh)
O=C(CSc1nnc2c(n1)[nH]c1ccccc12)N1CCCCC1	TWEAK Fn14 block 65
COc1ccccc1-c1cnc(C(O)c2ccc(F)cc2C)[nH]1 (stereo not given)	none (no result: LMP1 NFkB inh, HSF-1 act, HSF1 inhib, HSP90 inh)
O=C(Nc1cccc(-c2ccc(N3CCCCC3)nn2)c1)C(F)(F)F	TROY signal inh 72, TWEAK Fn14 block 97, LMP1 NFkB inh 55, HSF1 inhib inconclusive
CCOC(=O)C1=CCN(S(=O)(=O)c2ccccc2[N+](=O)[O-])C1c1ccc(C)cc1 (stereo not given)	none (no result: LMP1 NFkB inh, HSF-1 act, HSF1 inhib, HSP90 inh)
CC(C)N1CC(C(=O)Nc2ccc(Cl)cc2Cl)CC1=O (stereo not given)	none (no result: HSF-1 act, HSF1 inhib, HSP90 inh)
O=c1[nH]c(CSc2ccccn2)nc2ccccc12	HSF-1 act 75
Cn1c(=O)c2cc(NC(=O)Nc3cccnc3)ccc2n1-c1ccc(C(C)(C)C)cc1	none (no result: LMP1 NFkB inh, HSF-1 act, HSF1 inhib, HSP90 inh)
C[C@H]1CCCCO[C@H](CN(C)Cc2ccc(C(=O)O)cc2)[C@@H](C)CN([C@@H](C)CO)C(=O)c2cc(NS(=O)(=O)c3cn(C)cn3)ccc2O1	none (no result: HSF-1 act, HSF1 inhib, HSP90 inh)
COc1ccc(-c2cnc(NCc3cc4c(cc3[N+](=O)[O-])OCO4)n2C)cc1	LMP1 NFkB inh 66
CC(C)NC(=O)CSc1ncccc1-c1nc2ccccc2[nH]1	none
COc1ccc(Cl)c(-c2cc(C(=O)Nc3ccc(F)cc3)[nH]n2)c1	none (no result: LMP1 NFkB inh, HSF-1 act, HSF1 inhib, HSP90 inh)
C#CCN(C[C@@H]1[C@@H](OC(=O)Nc2cccs2)[C@@H](OC(=O)Nc2cccs2)Cn2c(=O)ccc(=O)n21)S(=O)(=O)c1ccc(C)cc1	TROY signal inh 73, TWEAK Fn14 block 108 (no result: HSF-1 act, HSF1 inhib, HSP90 inh)
COc1ccc(CCN=C(NS(=O)(=O)c2ccc(Cl)cc2)c2ccccc2)cc1	none (no result: TROY signal inh, TWEAK Fn14 block, LMP1 NFkB inh)
Cc1ccc(/C=N/NC(=O)c2cc3c(ccc4ccccc43)o2)o1	TROY signal inh 73
CCCCSc1nc(C)cc(SCC(=O)N/N=C/c2cccc(OC)c2O)n1	TWEAK Fn14 block 103, HSF-1 act 84 (no result: TROY signal inh)
CCN1C[C@@H]2[C@@H]3C(=O)N(Cc4ccccc4)C(=O)[C@@H]3[C@](CC)(C1=O)N2C(=O)c1ccc(Cl)c(Cl)c1	none (no result: HSF-1 act, HSF1 inhib, HSP90 inh)
CCOC(=O)Cc1cc(OC)c(OC)cc1Cc1cc(OC)c(OC)cc1CC(=O)OCC	TWEAK Fn14 block 80
Fc1ccc(C2NC(=S)NC3=C2N2CCC3CC2)cc1 (stereo not given)	HSF-1 act 53
COC(=O)c1ccc(CSc2nc3ccccc3o2)cc1	none
FC(F)(F)c1cccc(Sc2nc(-c3ccccc3)nnc2C(F)(F)F)c1	none
CCC1Oc2ccc(C)cc2N(Cc2cccc(C)c2)C1=O (stereo not given)	HSF-1 act 53.6
C/C(N)=C(/C#N)C(=O)CSc1nc2cc(Cl)ccc2s1	HSF-1 act 76
CCCCOC(=O)c1ccc(NC(=O)c2c(OC)cccc2OC)cc1	TROY signal inh 83
CN(C)C(=O)c1ccc(N=Nc2c(O)c3ccccc3[nH]c2=O)cc1	none (no result: HSF-1 act, HSF1 inhib, HSP90 inh)
CC1ON=C(c2ccccn2)N(Cc2ccc(S(C)(=O)=O)cc2)C1=O (stereo not given)	none (no result: LMP1 NFkB inh, HSF-1 act, HSF1 inhib, HSP90 inh)
CCc1nc2ccc(C(=O)N(C)CCCN(C)C)cn2c1N(C)Cc1cc2ccccc2s1	none (no result: LMP1 NFkB inh, HSF-1 act, HSF1 inhib, HSP90 inh)
O=C(COc1ccccc1)NNc1nc2ccccc2s1	TROY signal inh 85, TWEAK Fn14 block 70
O=C(NCc1ccc(Cl)cc1)c1ccc(CNc2c(N3CCCC3)c(=O)c2=O)cc1	none
Cc1cccc(Cl)c1NC(=O)NCCCN1CCCCC1C (stereo not given)	none (no result: LMP1 NFkB inh, HSF-1 act, HSF1 inhib, HSP90 inh)
CN1CCN(c2ccc([N+](=O)[O-])cc2C(=O)N2CCOCC2)CC1	none
CN(C)c1ccc(CNC(=O)c2ccc(CNc3c(N4CCCCC4)c(=O)c3=O)cc2)cc1	HSF-1 act 61
CCCCC(=O)/C=C/n1c(=S)oc2ccccc21	TWEAK Fn14 block 96, HSF-1 act 217
OCCc1ccccc1	none (no result: TROY signal inh, TWEAK Fn14 block, LMP1 NFkB inh, HSP90 inh)

Screening results (PubChem)
